The values below come from PubChem BioAssay (NCI).

What all share (experiment): NCI-60 one-dose screen, 48 h (100 = growth as untreated, 0 = no growth, -100 = all killed)
Holding throughout (conditions): 10 µM unless noted

In assay [1] the test system is DU-145 prostate.
The subject of assay [2] is K-562 leukemia.
The subject of assay [3] is MALME-3M melanoma.
Assay [4] concerns MDA-MB-231 breast.
The subject of assay [5] is RXF 393 renal.
Assay [6] relates to SF-268 CNS.
Assay [7] concerns SF-295 CNS.
For assay [8], the system named is SF-539 CNS.
The subject of assay [9] is UACC-257 melanoma.
The test system of assay [10] is M14 melanoma.

Compounds without any hit were thinned out: in the full panel of roughly 83,000, 20% have a hit.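 Interpretation: 100, growth as untreated; towards 0, rising growth inhibition; 0, no net growth; 0 to -100, cell death. Compounds scoring below 10 were considered active.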 Values without a mark were called inactive. Calls of active or inactive are those of the source.

Turning to `COc1ccc(/C=C2\Oc3cc(OCCCCCN4CCCCC4)ccc3C2=O)cc1OC`, the growth in assay [1] was 89.6%; in assay [2], -54.6% (active); in assay [3], 83.7%; in assay [4], 86.7%; in assay [5], 76.3%; in assay [6], 87.2%. Further, the growth in [7] is 98.6%; in assay [8] it was 81.1%; in assay [9], 87.4%; in assay [10], 89.1%.
On to `CC(=O)Nc1ccc(-n2cnc3cc(-c4ccc(OCCN5CCCCC5)cc4)ccc32)cc1`, for which the growth in [1] is 89.3%; in [2] it was 1.57% (active); in assay [3], 77.5%; in [4], 76.1%; in assay [5], 80.4%; in [6], 84.1%. Also, the growth in [7] is 96.7%; in assay [8] it was 14.4%; in assay [9], 108%; in [10], 47.1%.
With `c1ccc2c(-c3nccs3)c[nH]c2c1`, the growth in [1] was 107%; in assay [2] it was 99.2%; in [3], 99.1%; in assay [4], 92.6%; in assay [5], 95%; in assay [6], 96.7%. The growth was 101% in assay [7], 96.4% in assay [8], 111% in [9] and 99.1% in assay [10].
With `CCCCCOc1ccc(/C=N/Nc2cc(C)nc3ccc(Cl)cc23)cc1`, the growth was 5.9% (active) in assay [1]; -33% (active) in [2]; -63.8% (active) in assay [3]; -77.3% (active) in assay [4]; -85.5% (active) in assay [5]; 72% in [6]. The growth is -86% (active) in assay [7], -78.2% (active) in assay [8], 99.2% in [9] and -15.4% (active) in assay [10].
As to `CCOC(=O)c1cc(C(=O)c2ccc(OC)c(OC)c2)n2ccc(/C=C/c3cc[n+](CC(=O)c4ccc(OC)c(OC)c4)cc3)cc12`, the growth is 96.3% in assay [1]; 78.2% in assay [2]; 97.3% in assay [3]; 89.4% in [4]; 111% in assay [5]; 99.5% in assay [6]. The growth in assay [7] is 102%; in assay [8] it was 87.3%; in [9], 98.7%; in assay [10], 96.9%.
As for `COc1ccc(C(=O)C2C(C#N)C(C#N)C3c4ccccc4C=CN23)cc1` (stereo not given), the growth in [1] is 103%; in assay [2], 73.1%; in assay [3], 92.1%; in assay [4], 79.2%; in assay [5] it was 77.9%; in [6], 91%. Besides, the growth in assay [7] is 95.8%; in [8] it was 95.4%; in assay [9], 85.7%; in [10], 96.2%.
Take `COC(=O)N[C@H]1CCc2c(Cl)c(OC)c(OC)c(OC)c2-c2ccc(SC)c(=O)cc21`: the growth was -11.1% (active) in [1]; 7.05% (active) in assay [2]; 36.8% in assay [3]; -2.11% (active) in assay [4]; 20.3% in assay [5]; 20.2% in [6]. For the same molecule, the growth in assay [7] is 12%; in assay [8], -0.571% (active); in [9], 68.3%; in assay [10], 0.0864% (active).
Take `CCCCNC(=O)Oc1ccc(/C(=C(\C)c2ccccc2)c2ccc(OCCN3CCCCC3)cc2)cc1`: the growth in [1] was 82.3%; in assay [2] it was 5.45% (active); in assay [3] it was 44.6%; in [4], 73%; in assay [5], 53.2%; in assay [6], 67.7%. Also, the growth in assay [7] was 42.6%; in assay [8], 31%; in assay [9], -24.1% (active); in assay [10] it was -15.6% (active).
For `COc1cc(-c2csc(NC(=O)c3cc(F)cc(C(F)(F)F)c3)n2)cc(OC)c1OC`, the growth is 14.6% in assay [1]; 8.12% (active) in [2]; 40.3% in [3]; 56.5% in [4]; 11.8% in assay [5]; 42.4% in assay [6]. In addition, the growth in [7] is 38.1%; in assay [8] it was 26.8%; in assay [9], 58.6%; in assay [10] it was 23.6%.
Take `COc1ccc(N2CCN(c3ccc(NC4=C(Cl)C(=O)c5ncccc5C4=O)cc3)CC2)cc1`: the growth in [1] is 35.3%; in assay [2], 4.16% (active); in [3], 31%; in assay [4] it was 56.7%; in assay [5], 62.6%; in [6], 40%. In addition, the growth is 81.2% in assay [7], 39.4% in assay [8], 35.6% in assay [9] and 53.6% in assay [10].
`CCSCC1CC(O)(c2ccccc2)CC(c2ccc(F)cc2)O1` (stereo not given): the growth in assay [1] is 9.94% (active); in assay [2], 11.9%; in assay [3] it was -17.8% (active); in assay [4], 20.6%; in assay [5], -5.44% (active); in assay [6], 20%. The growth is -14.8% (active) in assay [7], 36.5% in assay [8], 35.7% in [9] and 5.84% (active) in assay [10].
For `Cc1cc2nc3c4cc(C=O)ccc4n(CCN(C)C)c3nc2cc1C`, the growth is 0.0752% (active) in [1]; 5.5% (active) in assay [2]; -3.12% (active) in assay [3]; 24% in [4]; 19.4% in [5]; 37.3% in assay [6]. Besides, the growth in assay [7] is 17.1%; in [8] it was 21%; in [9], 11.4%; in assay [10], 15.8%.
Turning to `COc1cc(F)c(/C=C/c2cc(/C=C/c3cc(OC)c(OC)cc3F)on2)cc1OC`, the growth in [1] is 88.2%; in assay [2] it was 63.3%; in assay [3], 69.3%; in assay [4], 83%; in assay [5] it was 92.8%; in assay [6], 86.7%. The growth in assay [7] was 97.7%; in assay [8], 98%; in assay [9], 86.3%; in assay [10] it was 80.9%.
